Measured values published in PubChem BioAssay AID1159580 (chemical genetic matrix, 2015).
The whole screen tested about 5,500 compounds, of which about 2,000 (36%) were called active. About 18% were inconclusive and are not listed. Cut-off read from the data, not from the text of the source: active = normalized growth mostly below about 0.91 (no sharp cut-off); inconclusive = no clear call, values can overlap the other calls; inactive = mostly above about 0.92. The list shows a part of the results.

Test: chemical genetic growth profiling, strain panel (AID 1159580);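 note: tested at 20 µM; growth read once vehicle control cultures reached saturation at 30 °C; 1 = growth at the plate median or of vehicle wells; lower values mean less growth of the strain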
Details: growth OD

Measured: normalized growth

O=S1OCC2C(CO1)C1(Cl)C(Cl)=C(Cl)C2(Cl)C1(Cl)Cl (centres undefined)
active: S. cerevisiae deletion strains, locus YNL307C, strain MCK1, hits give low values 0.885 | S. cerevisiae deletion strains, locus YOR270C, strain vph1, hits give low values 0.633
inactive: S. cerevisiae deletion strains, locus YJR043C, strain POL32, hits give low values 0.96 | S. cerevisiae deletion strains, locus YJR075W, strain HOC1, hits give low values 0.986 | S. cerevisiae deletion strains, locus YKL009W, strain mrt4, hits give low values 0.947 | S. cerevisiae deletion strains, locus YKL068W, hits give low values 0.964 | S. cerevisiae deletion strains, locus YKL085W, strain MDH1 (second series), hits give low values 0.982 | S. cerevisiae deletion strains, locus YKL085W, strain MDH1, hits give low values 0.982 | S. cerevisiae deletion strains, locus YKL160W, strain elf1, hits give low values 0.953 | S. cerevisiae deletion strains, locus YKL190W, strain CNB1, hits give low values 1 | S. cerevisiae deletion strains, locus YKR001C, strain vps1, hits give low values 0.975 | S. cerevisiae deletion strains, locus YKR026C, strain gcn3, hits give low values 0.987 | S. cerevisiae deletion strains, locus YKR091W, strain srl3, hits give low values 0.991 | S. cerevisiae deletion strains, locus YLL001W, strain dnm1, hits give low values 0.99 | S. cerevisiae deletion strains, locus YLL026W, hits give low values 1 | S. cerevisiae deletion strains, locus YLL041C, strain sdh2, hits give low values 0.992 | S. cerevisiae deletion strains, locus YLR027C, strain aat2, hits give low values 0.961 | S. cerevisiae deletion strains, locus YLR039C, strain RIC1, hits give low values 1.06 | S. cerevisiae deletion strains, locus YLR058C, strain SHM2, hits give low values 0.979 | S. cerevisiae deletion strains, locus YLR102C, strain apc9, hits give low values 0.973 | S. cerevisiae deletion strains, locus YLR221C, strain rsa3, hits give low values 0.931 | S. cerevisiae deletion strains, locus YLR258W, strain gsy2, hits give low values 0.973 | S. cerevisiae deletion strains, locus YLR262C, strain YPT6 (second series), hits give low values 1.06 | S. cerevisiae deletion strains, locus YLR262C, strain YPT6, hits give low values 1.05 | S. cerevisiae deletion strains, locus YLR268W, strain sec22, hits give low values 0.97 | S. cerevisiae deletion strains, locus YLR320W, strain mms22, hits give low values 0.961 | S. cerevisiae deletion strains, locus YLR330W, strain CHS5, hits give low values 0.984 | S. cerevisiae deletion strains, locus YLR342W, strain FKS1 (second series), hits give low values 0.872 | S. cerevisiae deletion strains, locus YLR342W, strain FKS1, hits give low values 0.991 | S. cerevisiae deletion strains, locus YLR357W, strain rsc2, hits give low values 0.996 | S. cerevisiae deletion strains, locus YLR370C, strain arc18, hits give low values 0.997 | S. cerevisiae deletion strains, locus YLR371W, strain rom2, hits give low values 0.949 | S. cerevisiae deletion strains, locus YLR384C, strain iki3, hits give low values 1 | S. cerevisiae deletion strains, locus YLR418C, strain cdc73, hits give low values 0.946 | S. cerevisiae deletion strains, locus YML016C, strain PPZ1, hits give low values 0.991 | S. cerevisiae deletion strains, locus YML032C, strain rad52, hits give low values 0.974 | S. cerevisiae deletion strains, locus YML120C, strain ndi1, hits give low values 0.983 | S. cerevisiae deletion strains, locus YML124C, strain tub3, hits give low values 0.976 | S. cerevisiae deletion strains, locus YMR058W, strain fet3, hits give low values 0.976 | S. cerevisiae deletion strains, locus YMR078C, strain ctf18, hits give low values 0.977 | S. cerevisiae deletion strains, locus YMR125W, strain sto1, hits give low values 0.998 | S. cerevisiae deletion strains, locus YMR129W, hits give low values 0.992 | S. cerevisiae deletion strains, locus YMR205C, strain PFK2, hits give low values 0.91 | S. cerevisiae deletion strains, locus YMR223W, strain ubp8, hits give low values 0.955 | S. cerevisiae deletion strains, locus YMR231W, strain pep5, hits give low values 0.97 | S. cerevisiae deletion strains, locus YMR263W, strain SAP30, hits give low values 0.946 | S. cerevisiae deletion strains, locus YMR307W, strain GAS1, hits give low values 0.978 | S. cerevisiae deletion strains, locus YNL067W, strain RPL9B, hits give low values 0.981 | S. cerevisiae deletion strains, locus YNL071W, strain lat1, hits give low values 0.966 | S. cerevisiae deletion strains, locus YNL128W, strain TEP1, hits give low values 0.975 | S. cerevisiae deletion strains, locus YNL153C, strain GIM3, hits give low values 0.987 | S. cerevisiae deletion strains, locus YNL209W, strain ssb2, hits give low values 0.991 | S. cerevisiae deletion strains, locus YNL233W, strain BNI4, hits give low values 1 | S. cerevisiae deletion strains, locus YNL248C, strain rpa49, hits give low values 0.992 | S. cerevisiae deletion strains, locus YNL250W, strain rad50, hits give low values 0.957 | S. cerevisiae deletion strains, locus YNL271C, strain bni1, hits give low values 0.971 | S. cerevisiae deletion strains, locus YNL298W, strain CLA4, hits give low values 0.946 | S. cerevisiae deletion strains, locus YNL322C, strain KRE1 (second series), hits give low values 0.986 | S. cerevisiae deletion strains, locus YNL322C, strain KRE1, hits give low values 0.978 | S. cerevisiae deletion strains, locus YNR049C, strain mso1, hits give low values 0.997 | S. cerevisiae deletion strains, locus YNR052C, strain pop2, hits give low values 0.968 | S. cerevisiae deletion strains, locus YOL006C, strain TOP1, hits give low values 0.822 | S. cerevisiae deletion strains, locus YOL012C, strain htz1 0.777 | S. cerevisiae deletion strains, locus YOL147C, strain pex11, hits give low values 0.991 | S. cerevisiae deletion strains, locus YOR001W, strain rrp6, hits give low values 0.978 | S. cerevisiae deletion strains, locus YOR061W, strain CKA2, hits give low values 0.987 | S. cerevisiae deletion strains, locus YOR069W, strain VPS5, hits give low values 0.979 | S. cerevisiae deletion strains, locus YOR070C, strain gyp1, hits give low values 0.979 | S. cerevisiae deletion strains, locus YOR080W, strain dia2, hits give low values 0.991 | S. cerevisiae deletion strains, locus YOR083W, strain WHI5, hits give low values 0.942 | S. cerevisiae deletion strains, locus YOR106W, strain vam3, hits give low values 0.884 | S. cerevisiae deletion strains, locus YOR136W, strain idh2, hits give low values 0.98 | S. cerevisiae deletion strains, locus YOR144C, strain elg1, hits give low values 0.984 | S. cerevisiae deletion strains, locus YOR184W, strain ser1, hits give low values 0.887 | S. cerevisiae deletion strains, locus YOR265W, strain rbl2, hits give low values 0.993 | S. cerevisiae deletion strains, locus YOR290C, strain snf2, hits give low values 0.937 | S. cerevisiae deletion strains, locus YOR316C, strain cot1, hits give low values 0.975 | S. cerevisiae deletion strains, locus YPL051W, strain arl3, hits give low values 0.988 | S. cerevisiae deletion strains, locus YPL055C, strain LGE1, hits give low values 0.974 | S. cerevisiae deletion strains, locus YPL078C, strain atp4, hits give low values 0.987 | S. cerevisiae deletion strains, locus YPL106C, strain sse1, hits give low values 0.993 | S. cerevisiae deletion strains, locus YPL240C, strain hsp82, hits give low values 0.991 | S. cerevisiae deletion strains, locus YPL241C, strain CIN2, hits give low values 0.985 | S. cerevisiae deletion strains, locus YPR119W, strain clb2, hits give low values 0.976 | S. cerevisiae deletion strains, locus YPR141C, strain kar3, hits give low values 0.98 | S. cerevisiae deletion strains, locus YPR163C, strain tif3, hits give low values 0.978 | S. cerevisiae deletion strains, locus YPR167C, strain met16, hits give low values 0.971 | S. cerevisiae deletion strains, strain wtn01, hits give low values 0.954 | S. cerevisiae strains, strain wild type, hits give low values 0.987
